Nrf2 ARE act = Nrf2 pathway activation; AREc32 ARE-luciferase reporter (MCF7-derived line), luminescence, 24 h; Potency, µM (series often up to 46.1 µM), for inactives: at the top dose activation, actives largely listed as activators; 410,000 tested, 0.31% active; further: potency means the concentration at half of the fitted maximal effect; % of control where 0% means no effect; nearly all actives have a fitted effect of over 65% in size
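Quantitative high-throughput format: AREc32 reporter cells, 1000 per well, received compound by pin transfer and were incubated 24 hr at 37 deg C, 5% CO2, before Steady-Glo luminescence detection.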
Nrf2 inh = blocks Nrf2 signaling | Potency, µM (doses to about 46 µM), for the others: at the top dose activity change, negative = inhibition, hits mostly inhibitors | 360,000 tested, 2.1% active | AID 504444 | A549 ARE-Fluc reporter, luciferase luminescence, 18-24 h; further: potency means the concentration at half of the fitted maximal effect; on the % scale 0 is the no-effect control and ±100 the full control effect; nearly all actives have a fitted effect of over 60% in size
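Cells were seeded and rested 2 h, then exposed to compounds for 18-24 h. CellTiter-Fluor was read first as a viability measure. BugLite was added 15 min before the final luminescent read of ARE-luciferase activity in A549 cells.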
A549 viability = kills or reduces viability of A549 cells in Nrf2 counter-screen; A549 ARE-Fluc cells, CellTiter-Fluor viability, 18-24 h; Potency, µM (doses to about 46 µM), for the others: at the highest dose activity change, negative = cytotoxicity, usual class: inhibitors; 390,000 tested, 0.16% active; AID 504648; further: potency means the concentration at half of the fitted maximal effect; on the % scale 0 is the no-effect control and ±100 the full control effect
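A549 ARE-Fluc cells in 5% FBS OPTI-MEM, 5000 cells/well, rested 2 h then exposed to compounds in concentration-response for 18-24 h at 37 °C. Viability by CellTiter-Fluor fluorescence (Ex 405/Em 525) after 30 min; luciferase luminescence (BugLite, 15 min, RT) read afterwards.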
A-T KAP1 phos = candidate therapy for ataxia-telangiectasia | Potency, µM (top dose mostly 57.5 µM), for the others: at the highest dose activation, actives largely listed as activators | F2112 A-T fibroblasts, KAP-1 phosphorylation AlphaLISA; neocarzinostatin DNA damage 30 min before lysis | 320,000 tested, 0.19% active | AID 485349; further: potency means the concentration at half of the fitted maximal effect; % of control where 0% means no effect; nearly all actives have a fitted effect of over 45% in size
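ATM-like activity read as KAP-1 phosphorylation via AlphaLISA donor/acceptor antibody pairs after lysis and 6 hr at 25C. Cells were ATM-null patient fibroblasts (F2112, hTERT), dosed 60 min, then exposed to the DSB inducer NCS for 30 min.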
TCR activator = activates T cell receptor signaling | 330,000 tested, under 10 active | AID 504894 | primary human leukocytes, anti-CD3, IL-2 HTRF, 48 h | Potency, µM (titrated, usually from 9.22 µM), for the others: at the highest dose activation of IL-2 secretion, hits mostly activators; further: % of control where 0% means no effect
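48 hr co-incubation of compounds, a-CD3 beads and primary human leukocytes; IL-2 quantified homogeneously by HTRF with anti-IL-2 K and d2 conjugates.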
CCT modulator = modulators of cytosolic chaperonin (CCT/TRiC) activity; purified chaperonin ATPase assay, HTRF ADP detection, 30 min; activity change, % (no concentration beside the values), hits read low; 360,000 tested, 0.3% active; AID 651819; in the data active means activity change below about -30%; further: on the % scale 0 is the no-effect control and ±100 the full control effect
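ATPase activity: ADP formed was measured by HTRF Transcreener (665/615 nm ratio) after 30 min at 37 deg C with 10 uM ATP. Compounds screened at one 76 uM concentration against 40 or 20 nM TRiC in Tris pH 7.4/KCl/MgCl2/DTT buffer.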
Active calls of the source: *; u = inconclusive; x = no result given; [ ] = dose if it differs, or a comment. In the library only some 2.6% were active in any assay of this set; here they are far more common. Unless noted, the call rests on the fitted dose curve; in most records, active means well fitted curve in the direction sought with a large enough effect; inconclusive means small, poorly fitted or top-dose-only effect, or another doubt; inactive means no such curve, though single readings can be large; an effect the other way counts as inactive or inconclusive.

SMILES	Nrf2 ARE act	Nrf2 inh	A549 viability	A-T KAP1 phos	TCR activator	CCT modulator
CCCCN(CC)CCNC(=O)C1CCN(c2nnc(C)c3c(C)n(-c4ccc(C)cc4)nc23)CC1	4%	u	23µM*	x	x	x
COc1ccc(C(=O)N=c2sc3c(C)ccc(OC)c3n2C)cc1OC	10%	-9%	-9%	29%	-2%	0
CC(=O)n1cc(C2CC(=O)OC3=C2CC(=O)C(C)(C)C3)c2ccccc21 (stereo not given)	0%	x	x	x	x	-106*
COC(=O)c1ccc(CNC(=O)c2ccc(S(=O)(=O)N(C)c3ccccc3OC)cc2)cc1	0%	23µM*	0%	-1%	-2%	0
Cc1ccc(C)c(S(=O)(=O)Nc2ccc3sc(C)nc3c2)c1	-1%	u	-10%	x	6%[46.1 µM]	-3
O=C(Nc1nccs1)C1CCN(S(=O)(=O)c2ccc(F)cc2)CC1	0%	11%	2%	6%	6%	0
CN(Cc1ccccc1)C(=S)Nc1ccc(OC(F)F)cc1	-1%	5%	0%	6%	1%[46.1 µM]	-2
COc1ccc(CN(C)C(=O)Cc2ccc(OC)c(S(=O)(=O)N3CCOCC3)c2)cc1OC	-1%	19%	-2%	-2%	-5%	0
CCOC(=O)CON1C(=O)C(=O)N(OCC(=O)OCC)[C@H]2CCCC[C@H]21	-1%	-17%	-9%	0%	5%	-2
C=CCNc1ncnc2c1[nH]c1ccccc12	27%	u	-13%	-21%	-2%	-3
COc1cccc2cc(C(=O)Nc3ccc(CC(=O)O)cc3)c(=O)oc12	-4%	1.5µM*	-12%	x	x	x
Cc1ccc(Cn2ccc(NC(=O)c3cc(-c4cccc(Cl)c4)on3)n2)cc1	0%	21µM*	u	x	4%	1
COc1ccc(CNC(=O)C2CCCN(S(=O)(=O)c3ccc4c(c3)CCCN4C(C)=O)C2)cc1 (stereo not given)	0%	21µM*	0%	-2%	2%	0
Cc1ccc([C@H]2N[C@]3(CCCN(Cc4cccn4C)C3=O)[C@H]3C(=O)N(Cc4ccccc4)C(=O)[C@@H]23)cc1	0%	x	x	x	x	0
CC(CN(C)Cc1ccccc1)OC(=O)c1ccc(F)cc1 (stereo not given)	0%	7%	4%	13%	1%[46.1 µM]	-2
CCn1c(CNc2ccc(Cl)cc2)nnc1SCc1ccc(Cl)cc1	0%	23µM*	u	11%	4%[46.1 µM]	-2
CCn1c(/C=C/c2ccccc2F)nc2ccccc2c1=O	2.8µM*	4%	0%	0%	4%	1
COc1c(O)cc2c(c1O)[C@@H]1O[C@H](CO)[C@@H](O)[C@H](O)[C@H]1OC2=O	3%	-14%	-10%	13%	2%	-1
CC(=O)Nc1cccc(OCc2cccc(C3Nc4ccccc4C(=O)N3Cc3ccco3)c2)c1 (stereo not given)	x	u	-15%	x	x	x
Oc1c(C=Nc2ccccc2)sc2ccccc12	14µM*	u	-4%	10%	3%	-6
CC1CCN(C(=O)c2cccc(NC(=O)c3nsc4ccccc34)c2)CC1	1%	x	0%	x	x	x
CCN(CC)c1ccc(/C=C(\C#N)c2ccccn2)cc1	-1%	u	u	-4%	5%[46.1 µM]	1
CN1CCN2c3ccccc3CC3(C(=O)OC(C)(C)OC3=O)C2C1 (stereo not given)	x	4%	3%	x	x	x
COc1ccc(-c2cc3nc(-c4ccccc4)cc(N4CCCC(O)C4)n3n2)cc1 (stereo not given)	-4%	13µM*	u	23%	1%	0
S=C1NC2=C(CCCC2=C2SCCS2)C(c2ccccc2)N1 (stereo not given)	22µM*	u	1%	-5%	-7%	1
SMILES	Nrf2 ARE act	Nrf2 inh	A549 viability	A-T KAP1 phos	TCR activator	CCT modulator
c1coc(CNc2nc3nonc3nc2NCc2ccco2)c1	26%	7.3µM*	-18%	7%	x	-2
COc1ccc(C2c3c(N)nc(Cc4ccccc4)nc3Oc3ccc4ccccc4c32)cc1OC (stereo not given)	x	u	-11%	x	x	x
CC(CCc1ccccc1)NC(=O)c1ccc(C(=O)NC(C)CCc2ccccc2)cc1 (stereo not given)	0%	12µM*	u	0%	-5%	-1
O=C(Cc1ccccc1F)Nc1nc(-c2ccc(F)cc2)cs1	7%	6%	-12%	-1%	2%	3
COc1ccc(NC(=O)c2nnn(Cc3nc(-c4cc(Br)ccc4OC)oc3C)c2C)cc1	0%	-4%	1%	x	x	x
Cc1ccc(NC(=O)Cc2n[nH]c(=O)c3ccccc23)cc1S(=O)(=O)N1CCCCCC1	2%	10µM*	-18%	6%	-3%	-1
O=C(Nc1ccc(Nc2ccncc2)cc1)c1ccc([N+](=O)[O-])cc1	6%	18µM*	1%	-8%	-4%	-3
COC1=C(C)C(=O)C2=C(C1=O)C1C3CC4=C(C(=O)C(OC)=C(C)C4=O)C(CNC(=O)C(C)=O)N3C(C#N)C(C2)N1C (stereo not given)	-2%	0.58µM*	9.2µM*	x	1%	-1
CCN(CC)c1ccc2c(-c3ccc(S(=O)(=O)O)cc3S(=O)(=O)[O-])c3ccc(=[N+](CC)CC)cc-3oc2c1	0%	u	12µM*	5%	-41%	2
O=c1c2ccc(Cl)cc2nc(-c2cccc(C(F)(F)F)c2)n1O	1%	23µM*	-28%	2%	-21%	-1
O=C(CSc1nc(=O)n(CCN2CCOCC2)c2c1CCC2)Nc1cccc(Cl)c1	1%	x	1%	x	x	x
CSc1nc(O)c(C(c2ccc(O)cc2)c2c(O)nc(SC)[nH]c2=O)c(=O)[nH]1	0%	7%	-3%	6%	-8%	-5
CN(Cc1ccccc1)C(=O)c1cccc(NC(=O)Cc2cccc([N+](=O)[O-])c2)c1	0%	16µM*	-3%	-1%	-4%	-1
COCCn1c(SCC(=O)NCc2ccccc2)nc2ccccc21	0%	-8%	11%	-3%	1%	0
CC(C)C(=O)Nc1cccc(NC(=O)c2cccc([N+](=O)[O-])c2)c1	0%	-4%	0%	-3%	0%	-4
CC(=O)c1cccc(NC(=O)c2ccc(CN3CCc4ccccc4C3)cc2)c1	4%	-19%	5%	1%	-7%	-2
CCOc1ccc(C(=O)NCCS(=O)(=O)N2CCN(c3ccccc3F)CC2)cc1OCC	0%	x	7%	x	x	x
Cc1ccc(NC(=O)c2ccc3c(c2)NC(=O)c2ccccc2S3)cc1	4%	16µM*	u	x	x	x
CCC(c1nnnn1CS(=O)(=O)c1ccc(C)cc1)N1CCN(c2nc3ccccc3s2)CC1 (stereo not given)	2%	8.2µM*	-7%	0%	x	1
CC(C)c1nc2ccc(C(=O)Nc3ccccc3F)cc2o1	5%	x	-3%	x	x	x
CC(CCc1ccc(O)cc1)NC(c1ccccc1)c1ccc(Cl)cc1 (stereo not given)	0%	23µM*	u	-14%	-5%	-1
COc1cc2cc(C#N)c(SCC(=O)OC(C)C)nc2cc1OC	x	u	0%	x	x	x

Screening results from PubChem BioAssay.
